Of roughly 7,900 targets only a part is listed; those with a hit were picked by preference. About 0.6% of all pairs of compound and target were hits.

Sequence of UniProt Q9H307 (Q9H307 whole entry, looked up): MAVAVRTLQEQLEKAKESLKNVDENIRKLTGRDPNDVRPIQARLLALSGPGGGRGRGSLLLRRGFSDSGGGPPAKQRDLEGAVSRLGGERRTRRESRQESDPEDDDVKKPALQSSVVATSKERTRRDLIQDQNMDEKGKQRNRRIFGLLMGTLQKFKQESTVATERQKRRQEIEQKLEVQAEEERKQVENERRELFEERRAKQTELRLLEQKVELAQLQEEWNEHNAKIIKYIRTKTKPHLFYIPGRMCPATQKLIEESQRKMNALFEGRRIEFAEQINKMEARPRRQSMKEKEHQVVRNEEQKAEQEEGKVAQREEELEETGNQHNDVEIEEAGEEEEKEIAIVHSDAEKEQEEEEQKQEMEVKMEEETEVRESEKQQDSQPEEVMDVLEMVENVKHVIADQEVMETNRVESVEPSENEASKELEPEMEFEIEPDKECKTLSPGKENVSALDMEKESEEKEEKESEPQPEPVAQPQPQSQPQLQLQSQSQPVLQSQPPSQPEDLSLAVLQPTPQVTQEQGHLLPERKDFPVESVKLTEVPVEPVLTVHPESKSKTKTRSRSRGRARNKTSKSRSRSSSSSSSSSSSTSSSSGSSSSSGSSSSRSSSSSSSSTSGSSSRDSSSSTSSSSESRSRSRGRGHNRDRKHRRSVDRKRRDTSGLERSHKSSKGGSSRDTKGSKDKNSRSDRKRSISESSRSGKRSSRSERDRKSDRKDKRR
Sequence of UniProt P28070 (P28070 whole entry, looked up): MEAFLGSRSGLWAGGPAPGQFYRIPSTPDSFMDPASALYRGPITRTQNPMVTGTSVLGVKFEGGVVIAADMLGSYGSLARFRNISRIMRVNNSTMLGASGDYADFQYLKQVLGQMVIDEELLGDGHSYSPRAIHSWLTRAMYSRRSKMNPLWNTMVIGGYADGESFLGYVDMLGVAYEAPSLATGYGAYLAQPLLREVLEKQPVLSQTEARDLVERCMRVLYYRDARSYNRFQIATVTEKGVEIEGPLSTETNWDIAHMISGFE
Sequence of UniProt Q86UU1 (Q86UU1 whole entry, looked up): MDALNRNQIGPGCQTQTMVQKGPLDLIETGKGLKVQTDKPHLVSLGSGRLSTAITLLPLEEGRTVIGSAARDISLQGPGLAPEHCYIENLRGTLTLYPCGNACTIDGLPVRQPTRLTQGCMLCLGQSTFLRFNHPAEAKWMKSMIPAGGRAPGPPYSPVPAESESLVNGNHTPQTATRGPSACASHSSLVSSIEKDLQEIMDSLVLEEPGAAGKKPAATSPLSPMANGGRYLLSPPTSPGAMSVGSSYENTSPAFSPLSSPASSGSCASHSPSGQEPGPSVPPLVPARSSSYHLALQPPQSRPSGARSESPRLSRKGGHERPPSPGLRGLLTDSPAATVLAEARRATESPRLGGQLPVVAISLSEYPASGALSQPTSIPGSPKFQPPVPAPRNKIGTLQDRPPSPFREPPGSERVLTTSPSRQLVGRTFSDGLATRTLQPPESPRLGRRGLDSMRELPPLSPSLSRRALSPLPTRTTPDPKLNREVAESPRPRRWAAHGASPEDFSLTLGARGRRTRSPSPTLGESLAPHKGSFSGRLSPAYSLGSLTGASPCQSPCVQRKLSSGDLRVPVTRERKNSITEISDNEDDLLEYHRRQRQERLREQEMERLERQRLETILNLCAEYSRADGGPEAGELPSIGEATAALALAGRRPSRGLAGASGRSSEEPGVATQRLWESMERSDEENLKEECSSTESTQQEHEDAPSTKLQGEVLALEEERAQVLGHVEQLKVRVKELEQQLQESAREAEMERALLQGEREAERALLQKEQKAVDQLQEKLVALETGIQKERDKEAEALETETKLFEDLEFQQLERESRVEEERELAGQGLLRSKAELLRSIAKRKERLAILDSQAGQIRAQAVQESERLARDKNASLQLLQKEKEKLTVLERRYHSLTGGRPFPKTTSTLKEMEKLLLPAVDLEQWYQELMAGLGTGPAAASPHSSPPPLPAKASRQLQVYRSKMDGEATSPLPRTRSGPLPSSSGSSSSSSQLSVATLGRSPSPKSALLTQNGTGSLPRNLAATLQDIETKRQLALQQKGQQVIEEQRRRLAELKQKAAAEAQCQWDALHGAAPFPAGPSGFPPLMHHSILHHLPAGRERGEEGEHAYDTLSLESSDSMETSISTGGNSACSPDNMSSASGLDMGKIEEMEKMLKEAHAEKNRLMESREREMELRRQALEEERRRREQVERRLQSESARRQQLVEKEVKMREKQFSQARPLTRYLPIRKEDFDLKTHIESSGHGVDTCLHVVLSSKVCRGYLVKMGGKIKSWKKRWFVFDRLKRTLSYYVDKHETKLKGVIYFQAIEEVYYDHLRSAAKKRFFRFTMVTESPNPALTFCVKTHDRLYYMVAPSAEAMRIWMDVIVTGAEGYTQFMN
Sequence of UniProt Q7Z3K3 (Q7Z3K3 whole entry, looked up): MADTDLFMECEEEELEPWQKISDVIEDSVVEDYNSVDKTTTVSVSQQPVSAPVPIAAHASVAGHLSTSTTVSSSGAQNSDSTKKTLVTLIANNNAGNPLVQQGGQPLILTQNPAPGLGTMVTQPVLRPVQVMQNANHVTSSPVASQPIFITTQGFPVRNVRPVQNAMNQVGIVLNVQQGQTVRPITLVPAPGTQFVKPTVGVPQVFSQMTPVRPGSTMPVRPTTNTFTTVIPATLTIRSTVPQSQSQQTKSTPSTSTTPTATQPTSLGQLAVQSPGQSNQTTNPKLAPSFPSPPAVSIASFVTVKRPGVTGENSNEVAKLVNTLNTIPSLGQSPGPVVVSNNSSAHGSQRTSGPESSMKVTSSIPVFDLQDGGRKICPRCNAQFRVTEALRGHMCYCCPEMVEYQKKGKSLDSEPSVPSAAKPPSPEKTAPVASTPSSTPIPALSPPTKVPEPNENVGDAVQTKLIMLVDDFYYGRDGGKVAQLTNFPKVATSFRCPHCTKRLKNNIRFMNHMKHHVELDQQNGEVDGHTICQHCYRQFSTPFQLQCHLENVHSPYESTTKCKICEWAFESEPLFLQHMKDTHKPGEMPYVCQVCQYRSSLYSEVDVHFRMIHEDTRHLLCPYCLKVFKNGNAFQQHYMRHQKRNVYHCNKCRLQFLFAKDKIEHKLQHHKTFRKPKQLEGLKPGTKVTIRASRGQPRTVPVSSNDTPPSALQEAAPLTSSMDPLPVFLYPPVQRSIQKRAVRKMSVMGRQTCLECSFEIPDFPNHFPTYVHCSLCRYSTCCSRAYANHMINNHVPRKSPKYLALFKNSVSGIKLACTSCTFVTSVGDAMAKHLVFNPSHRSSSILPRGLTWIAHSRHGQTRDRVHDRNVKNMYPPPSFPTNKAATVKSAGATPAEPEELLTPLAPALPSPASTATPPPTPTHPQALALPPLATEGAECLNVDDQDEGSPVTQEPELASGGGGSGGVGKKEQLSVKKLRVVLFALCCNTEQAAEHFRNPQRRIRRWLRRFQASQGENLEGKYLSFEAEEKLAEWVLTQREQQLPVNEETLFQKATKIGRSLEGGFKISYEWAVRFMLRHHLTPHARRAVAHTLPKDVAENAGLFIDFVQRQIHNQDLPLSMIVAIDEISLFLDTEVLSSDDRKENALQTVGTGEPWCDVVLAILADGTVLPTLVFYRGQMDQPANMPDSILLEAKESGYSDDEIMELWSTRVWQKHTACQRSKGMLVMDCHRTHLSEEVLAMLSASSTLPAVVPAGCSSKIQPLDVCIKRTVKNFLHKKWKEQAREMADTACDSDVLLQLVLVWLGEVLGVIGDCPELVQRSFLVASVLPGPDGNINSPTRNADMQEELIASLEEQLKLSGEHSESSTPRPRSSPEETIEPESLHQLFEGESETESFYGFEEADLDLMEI
Sequence of UniProt P60484 (P60484 whole entry, looked up): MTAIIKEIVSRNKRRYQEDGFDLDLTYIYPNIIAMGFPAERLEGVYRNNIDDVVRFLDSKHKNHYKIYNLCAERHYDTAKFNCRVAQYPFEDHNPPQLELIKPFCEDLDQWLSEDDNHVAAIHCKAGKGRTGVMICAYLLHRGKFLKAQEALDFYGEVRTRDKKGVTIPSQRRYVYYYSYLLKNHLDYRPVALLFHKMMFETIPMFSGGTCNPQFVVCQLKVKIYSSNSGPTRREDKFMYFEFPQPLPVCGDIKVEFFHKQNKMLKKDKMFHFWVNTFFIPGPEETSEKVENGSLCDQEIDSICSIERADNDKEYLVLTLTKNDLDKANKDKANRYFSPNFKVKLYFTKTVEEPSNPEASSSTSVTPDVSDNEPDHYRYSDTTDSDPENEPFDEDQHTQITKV
Sequence of UniProt Q9P2B2 (Q9P2B2 whole entry, looked up): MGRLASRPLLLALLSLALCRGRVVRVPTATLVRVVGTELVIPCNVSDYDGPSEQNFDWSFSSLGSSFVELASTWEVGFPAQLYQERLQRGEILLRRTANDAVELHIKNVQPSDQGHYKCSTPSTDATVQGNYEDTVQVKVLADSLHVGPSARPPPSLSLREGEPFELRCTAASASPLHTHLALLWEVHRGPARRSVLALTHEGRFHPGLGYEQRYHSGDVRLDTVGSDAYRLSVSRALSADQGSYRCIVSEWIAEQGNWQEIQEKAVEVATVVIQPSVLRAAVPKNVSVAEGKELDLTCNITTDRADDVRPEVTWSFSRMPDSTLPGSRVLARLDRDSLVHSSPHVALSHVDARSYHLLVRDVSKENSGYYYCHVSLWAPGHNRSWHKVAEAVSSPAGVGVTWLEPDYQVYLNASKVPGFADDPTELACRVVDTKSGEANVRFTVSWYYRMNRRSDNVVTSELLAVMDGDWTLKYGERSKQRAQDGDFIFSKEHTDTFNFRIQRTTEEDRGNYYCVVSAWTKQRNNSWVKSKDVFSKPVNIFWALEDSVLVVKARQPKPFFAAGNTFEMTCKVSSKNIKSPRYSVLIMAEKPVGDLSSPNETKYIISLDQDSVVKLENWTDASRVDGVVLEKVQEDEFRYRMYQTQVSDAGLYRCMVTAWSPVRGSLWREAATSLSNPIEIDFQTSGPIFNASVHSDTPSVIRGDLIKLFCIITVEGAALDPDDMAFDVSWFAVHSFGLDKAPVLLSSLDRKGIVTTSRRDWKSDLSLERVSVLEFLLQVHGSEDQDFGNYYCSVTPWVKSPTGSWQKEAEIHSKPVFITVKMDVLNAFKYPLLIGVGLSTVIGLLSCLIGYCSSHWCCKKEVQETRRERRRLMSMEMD

Compound in one experiment: CC[C@@H]1C(=O)N(C)c2cnc(Nc3ccc(C(=O)NC4CCN(C)CC4)cc3OC)nc2N1C1CCCC1
The experiment is described as follows: log2 fold change, soluble protein after heating vs DMSO (PISA); higher = thermal stabilisation; K562 cells, 10 uM, 30 min; active = over 0.2 and 3.5 SD of the protein, either way, in both replicates (recomputed). The method in brief: (§1)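 Soluble protein was quantified by TMTpro 16plex LC-MS/MS after channel sums were equalised. It was obtained as the supernatant after 21,000xg for 90 min from pooled aliquots of K562 cells (2×10^6 cells/mL, 10 μM compound, 30 min) heated for 3 min across 48°C-58°C and extracted in PBS with 0.5% NP-40 at 4°C. Thermal stability values are relative to control samples and come from duplicates. They are given as log2 fold changes.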
PKM isoform 2 (UniProt P14618): the log2 fold change is 0 (inactive).

As to PDIK1L (UniProt Q8N165), the log2 fold change is 0.123 (inactive).

As for POLR2C (UniProt P19387), the log2 fold change is 0.059 (inactive).

On to PSD3 (UniProt Q9NYI0), for which the log2 fold change was -0.019 (inactive).

For POLB (UniProt P06746), the log2 fold change was -0.127 (inactive).

In the case of PPP2R5A (UniProt Q15172), the log2 fold change is -0.099 (inactive).

Take POMK (UniProt Q9H5K3): the log2 fold change is -0.079 (inactive).

Consider PRKAG1 isoform 3 (UniProt P54619), for which the log2 fold change was -0.018 (inactive).

As to PSMB9 (UniProt P28065), the log2 fold change is 0.114 (inactive).

Regarding PTGFRN (UniProt Q9P2B2), the log2 fold change is 0.032 (inactive).

For PGK2 (UniProt P07205), the log2 fold change was 0.054 (inactive).

In the case of PIGH (UniProt Q14442), the log2 fold change was 0.06 (inactive).

For PTP4A2 (UniProt Q12974), the log2 fold change is 0.039 (inactive).

For the target PNN (UniProt Q9H307), the log2 fold change is 0.248 (inactive).

As to PPP2R5B (UniProt Q15173), the log2 fold change is -0.348 (inactive).

For PLIN2 (UniProt Q99541), the log2 fold change is -0.173 (inactive).

For the target PCNX1 (UniProt Q96RV3), the log2 fold change was 0.331 (inactive).

Consider PNPLA4 (UniProt P41247), for which the log2 fold change is -0.152 (inactive).

Consider POGZ (UniProt Q7Z3K3), for which the log2 fold change was -0.077 (inactive).

As for PRMT3 (UniProt O60678), the log2 fold change was -0.126 (inactive).

Consider PEX16 isoform 2 (UniProt Q9Y5Y5), for which the log2 fold change is -0.065 (inactive).

On to PIK3CD (UniProt O00329), for which the log2 fold change was -0.069 (inactive).

Take PTEN isoform 2 (UniProt P60484): the log2 fold change was 0.024 (inactive).

As to PPP1R12C (UniProt Q9BZL4), the log2 fold change is 0.029 (inactive).

With POLR2M (UniProt Q6EEV4), the log2 fold change is 0.13 (inactive).

As for PSMB4 (UniProt P28070), the log2 fold change was 0.073 (inactive).

Take PDPK1 (UniProt O15530): the log2 fold change is -0.136 (inactive).

For the target PHKA1 (UniProt P46020), the log2 fold change was 0.042 (inactive).

With POLR2E (UniProt P19388), the log2 fold change is 0.027 (inactive).

Turning to PRMT8 (UniProt Q9NR22), the log2 fold change was 0.019 (inactive).

For the target PRKAR2A (UniProt P13861), the log2 fold change is 0.03 (inactive).

As to PHC3 isoform 7 (UniProt Q8NDX5), the log2 fold change was 0.076 (inactive).

PATL1 (UniProt Q86TB9): the log2 fold change is 0.109 (inactive).

Consider PARP1 (UniProt P09874), for which the log2 fold change was -0.233 (inactive).

Turning to PHLDB1 isoform 2 (UniProt Q86UU1), the log2 fold change is -0.03 (inactive).

As for QRICH1 (UniProt Q2TAL8), the log2 fold change was -0.464 (active).

Regarding PEA15 isoform 2 (UniProt Q15121), the log2 fold change is -0.078 (inactive).

Compound in another experiment: CC[C@@H]1C(=O)N(C)c2cnc(Nc3ccc(C(=O)N[C@H]4CC[C@H](N5CCN(CC6CC6)CC5)CC4)cc3OC)nc2N1C(C)C [volasertib]
Described as above. The method in brief:
as §1
Turning to PKM isoform 2 (UniProt P14618), the log2 fold change was 0.091 (inactive).

Take PDIK1L (UniProt Q8N165): the log2 fold change is 0.108 (inactive).

Consider POLR2C (UniProt P19387), for which the log2 fold change is -0.187 (inactive).

Turning to PSD3 (UniProt Q9NYI0), the log2 fold change was -0.108 (inactive).

In the case of POLB (UniProt P06746), the log2 fold change is -0.073 (inactive).

As to PPP2R5A (UniProt Q15172), the log2 fold change is -0.295 (active).

Turning to POMK (UniProt Q9H5K3), the log2 fold change is -0.093 (inactive).

PRKAG1 isoform 3 (UniProt P54619): the log2 fold change is -0.207 (inactive).

Regarding PSMB9 (UniProt P28065), the log2 fold change was 0.008 (inactive).

Turning to PTGFRN (UniProt Q9P2B2), the log2 fold change was 0.008 (inactive).

For PGK2 (UniProt P07205), the log2 fold change is 0.123 (inactive).

Consider PIGH (UniProt Q14442), for which the log2 fold change is -0.008 (inactive).

As for PTP4A2 (UniProt Q12974), the log2 fold change is 0.083 (inactive).

PNN (UniProt Q9H307): the log2 fold change was -0.039 (inactive).

With PPP2R5B (UniProt Q15173), the log2 fold change was -0.173 (inactive).

In the case of PLIN2 (UniProt Q99541), the log2 fold change is -0.259 (inactive).

Regarding PCNX1 (UniProt Q96RV3), the log2 fold change was 0.132 (inactive).

Turning to PNPLA4 (UniProt P41247), the log2 fold change is -0.093 (inactive).

Take POGZ (UniProt Q7Z3K3): the log2 fold change is -0.293 (inactive).

On to PRMT3 (UniProt O60678), for which the log2 fold change was -0.411 (active).

Take PEX16 isoform 2 (UniProt Q9Y5Y5): the log2 fold change is -0.138 (inactive).

As to PIK3CD (UniProt O00329), the log2 fold change is -0.036 (inactive).

Turning to PTEN isoform 2 (UniProt P60484), the log2 fold change is 0.05 (inactive).

For the target PPP1R12C (UniProt Q9BZL4), the log2 fold change was -0.027 (inactive).

POLR2M (UniProt Q6EEV4): the log2 fold change is 0.009 (inactive).

As for PSMB4 (UniProt P28070), the log2 fold change was 0.114 (inactive).

In the case of PDPK1 (UniProt O15530), the log2 fold change is -0.232 (inactive).

Regarding PHKA1 (UniProt P46020), the log2 fold change is -0.367 (inactive).

As for POLR2E (UniProt P19388), the log2 fold change is -0.067 (inactive).

Consider PRMT8 (UniProt Q9NR22), for which the log2 fold change was -0.074 (inactive).

For PRKAR2A (UniProt P13861), the log2 fold change was -0.024 (inactive).

For the target PHC3 isoform 7 (UniProt Q8NDX5), the log2 fold change was -0.163 (inactive).

In the case of PATL1 (UniProt Q86TB9), the log2 fold change is 0.013 (inactive).

Consider PARP1 (UniProt P09874), for which the log2 fold change was -0.57 (active).

Take PHLDB1 isoform 2 (UniProt Q86UU1): the log2 fold change was -0.222 (inactive).

On to QRICH1 (UniProt Q2TAL8), for which the log2 fold change was -0.39 (inactive).

On to PEA15 isoform 2 (UniProt Q15121), for which the log2 fold change was -0.162 (inactive).

(Values after the supplement of paper PMC10849652.)
